The nature of test [1]: Viability qHTS for spleen associated tyrosine kinase inhibitor (SYKi) drug resistant MV4-11 cells (AID 1963824). Also: nearly all actives have a fitted effect of over 35% in size. In a few lines:
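CellTiter-Glo luminescence, read 10 min after reagent addition, reports viability after a 72 hr compound exposure. Cells are an MV4-11 line made resistant to SYK inhibition, seeded at 500 per well onto compound-containing plates.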
A general note: qHTS replaces the single test concentration by a dilution series.

Test [2] is described as follows: Quantitative highthroughput screen to assess conditional lethalithy of NOMO1 cells grown in RPMI1640 with untreated serum (RPMI+s) (AID 1963876). Also: nearly all actives have a fitted effect of over 35% in size.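 As to Viability: 100% = DMSO wells and 0% = empty wells without cells.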 In outline:
(§1)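 Each medium arm—HPLM with 10% dialyzed FBS, or RPMI1640 with 5 mM glucose and 10% untreated or dialyzed FBS—was screened against an 11-point, 3-fold compound titration for 48 h at 37 °C, with CellTiter-Glo luminescence as endpoint.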

Test [3] in a line: Quantitative highthroughput screen to assess conditional lethalithy of SEM cells grown in RPMI1640 with unreated serum (RPMI+s) (AID 1963883). Also: nearly all actives have a fitted effect of over 35% in size.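 As to Viability: 100% = DMSO wells and 0% = empty wells without cells.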 In a few lines: as §1
The nature of test [4]: Quantitative highthroughput screen to assess conditional lethalithy of NOMO1 cells grown in RPMI1640 with dialyzed fetal bovine serum (RPMI+ds) (AID 1963877). Also: nearly all actives have a fitted effect of over 30% in size.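 As to Viability: series mostly up to about 46 µM; 100% = DMSO control wells and 0% = empty wells.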 In a few lines:
as §1

Test [5] in a line: Cellular viability qHTS for adrenocortical cancer (ACC) cell line SW-13 (AID 1963989). Also: nearly all actives have a fitted effect of over 65% in size.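 As to activity (max response): cells grown in serum-free medium with ITS supplement; % is scaled to controls: 0 for no effect and ±100 for the full control effect.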 Particulars: SW-13 ACC cells viability, CellTiter-Glo, 48 h; activity (max response): stronger effect = lower value. In a few lines: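 Here, serum-free SW-13 cultures were dosed up to 46 uM. Following 48 h, ATP-dependent luminescence (CellTiter-Glo) reported viable cells, and logistic modeling produced IC50 values.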

Test [6] in a line: Cellular viability qHTS for adrenocortical cancer (ACC) cell line NCI-H295R (AID 1963990). Also: nearly all actives have a fitted effect of over 60% in size. In a few lines: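 Viability of NCI-H295R after 48 h of treatment (final up to 46 uM) measured through cellular ATP luminescence.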
Test [7] in a line: Quantitative highthroughput screen to assess conditional lethalithy of NOMO1 cells grown in Human Plasma-Like Medium with dialyzed fetal bovine serum (HPLM+ds) (AID 1963878). Also: nearly all actives have a fitted effect of over 35% in size.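 As to Viability: 100% = DMSO wells and 0% = empty wells on each plate.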 In a few lines: as §1
Test [8] is described as follows: Quantitative highthroughput screen to assess conditional lethalithy of P12 Ichikawa cells grown in Human Plasma-Like Medium with dialyzed fetal bovine serum (HPLM+ds) (AID 1963879). Also: nearly all actives have a fitted effect of over 35% in size. As to Viability: series mostly up to about 46 µM. The note with it: Potency: viability. In a few lines:
as §1

The nature of test [9]: Quantitative highthroughput screen to assess conditional lethalithy of P12 Ichikawa cells grown in RPMI1640 with dialyzed fetal bovine serum (RPMI+ds) (AID 1963880). Also: nearly all actives have a fitted effect of over 35% in size.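 As to Viability: 100% = DMSO wells and 0% = empty wells on each plate.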 The note with it: Potency: P12-Ichikawa viability. In a few lines: as §1
A short description of test [10]: Quantitative highthroughput screen to assess conditional lethalithy of P12 Ichikawa cells grown in RPMI1640 with untreated serum (RPMI+s) (AID 1963881). Also: nearly all actives have a fitted effect of over 35% in size.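 As to Viability: series mostly up to about 46 µM; 100% = DMSO wells and 0% = empty wells without cells.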 Particulars: Potency: viability. In a few lines:
as §1

Test [11] in a line: Quantitative highthroughput screen to assess conditional lethalithy of SEM cells grown in Human Plasma-Like Medium with dialyzed fetal bovine serum (HPLM+ds) (AID 1963882). Also: nearly all actives have a fitted effect of over 35% in size. As to Viability: series mostly up to about 46 µM. In outline: as §1
Test [12] in a line: Quantitative highthroughput screen to assess conditional lethalithy of SEM cells grown in RPMI1640 with dialyzed fetal bovine serum (RPMI+ds) (AID 1963884). Also: nearly all actives have a fitted effect of over 35% in size.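 As to Viability: series mostly up to about 46 µM; 100% = DMSO control wells and 0% = empty wells without cells.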 In a few lines: as §1

Values joined by “and” are separate entries in the source; they are usually repeats but may differ in a detail not shown here. Equal entries are not always repeated. Results filed as inconclusive are left out. Some structures have more than one record in an assay (separate samples or runs), and their calls can disagree. Active and inactive are the calls of the source. Calls follow the shape of the dose curve; as a rule, active = well fitted curve in the direction sought with a large enough effect; inconclusive = small, poorly fitted or top-dose-only effect, or another doubt; inactive = no such curve, though single readings can be large; an effect the other way counts as inactive or inconclusive.
Potency is read from the fitted curve at half-maximal effect.

`Nc1nc(N)c2nc(CNc3ccc(C(=O)NC(CCC(=O)O)C(=O)O)cc3)cnc2n1` (stereo not drawn): the Potency in [1] was 0.0148 µM (active); in [3], 0.0418 µM (active). Besides, the Potency entry in test [2] is “inactive”.

Regarding `Cc1nn(C)c(COc2ccc(N3CCN(S(=O)(=O)N(C)C)CC3)cc2)c1-c1cccc2c(CCCOc3cccc4ccccc34)c(C(=O)O)n(CCN3CCOCC3)c12`, in [1], the Potency is 6.61 µM (active) and inactive. The Potency result in [4] and in test [6] was “inactive” each time. For the same molecule, the activity (max response) in [5] is -16.3% (inactive).

As for `O=c1[nH]c(=O)n(C2CCCO2)cc1F` (stereo not drawn), the Potency in test [1] is 18.6 µM (active). Further, the Potency result in test [4], in test [7], in test [8] and in test [6] was “inactive” in each case. Besides, the activity (max response) in test [5] is 4.88% (inactive).

With `CN(C)c1ccccc1CN1CCCN(Cc2ccccc2N(C)C)C1c1ccncc1`, the Potency in test [1] is 7.42 µM (active); in test [5], 28.2 µM (active); in test [6], 28.2 µM (active). The Potency entry in [2], in test [8], in test [9], in test [10], in [11] and in test [12] was “inactive” each time.

For `O=C(CCc1ccc(O)cc1)c1c(O)cc(O)cc1O`, the Potency entry in test [1], in [4], in [8], in test [9], in test [10] and in [11] was “inactive” throughout. In addition, the Potency result in test [3] and in test [6] was “inactive” throughout. Besides, the activity (max response) in [5] is -4.39% (inactive).

As to `CNCCN(C)Cc1cn[nH]c1-c1ccc(OC2CC(OCCC3CCOCC3)C2)cc1` (stereo not drawn), the Potency in test [1] is 14.8 µM (active). In addition, the Potency entry in test [4], in test [7], in test [9], in [10] and in test [6] was “inactive” each time.

In the case of `OCCN(CCO)c1nc(N2CCCCC2)c2nc(N(CCO)CCO)nc(N3CCCCC3)c2n1`, the Potency in test [1] is 18.8 µM (active) and 14.8 µM (active); in test [6] it was 1.46 µM (active) and inactive. For the same molecule, the Potency entry in test [2] and in test [11] was “inactive” in each case.

In the case of `CC1=C(C(=O)O)N2C(=O)[C@@H](NC(=O)[C@H](N)C3=CCC=CC3)[C@H]2SC1`, the Potency entry in [1], in [4], in [7], in test [8], in test [9] and in test [10] was “inactive” throughout. Moreover, the Potency entry in [11], in test [3], in test [12] and in test [6] was “inactive” throughout. Moreover, the activity (max response) in test [5] was -13.1% (inactive).

On to `CC(C(=O)O)c1ccc2c(c1)CC(=O)c1ccccc1S2` (stereo not drawn), for which the Potency entry in test [1], in test [11], in test [3], in test [12] and in test [6] was “inactive” throughout. Further, the Potency in test [2] is 7.43 µM (active); in [9], 10.5 µM (active); in [10], 9.35 µM (active). The activity (max response) in [5] was -16.4% (inactive) and 14.9% (inactive).

For `COc1ccc(-c2ccc3c(N4CCOCC4)nc(N4C[C@@H](C)O[C@@H](C)C4)nc3n2)cc1CO`, the Potency was 1.32 µM (active) in [1]; 4.69 µM (active) in [4]; 1.32 µM (active) in test [7]; 1.87 µM (active) in [9]; 1.05 µM (active) in [10]; 1.48 µM (active) in [11]. The Potency in [3] was 1.87 µM (active); in [12] it was 2.64 µM (active); in test [6], 0.631 µM (active).

Take `CS(=O)(=O)c1ccc(-c2cnc(N)c(C(=O)Nc3ccccc3)n2)cc1`: the Potency in test [1] was 2.91 µM (active); in test [10] it was 8.33 µM (active); in [11] it was 8.33 µM (active); in test [3] it was 9.35 µM (active). The Potency result in [2] and in test [8] was “inactive” throughout.

Consider `CN(C)CCN(C)C(=O)c1ccc(NC(=O)Nc2ccc(-c3nc(N4CCOCC4)c4ccn(CC(F)(F)F)c4n3)cc2)cc1`, for which the Potency in test [1] was 0.0525 µM (active); in test [2], 0.132 µM (active); in test [5], 0.708 µM (active); in test [6], 3.16 µM (active).

With `Cc1c(C)n(Cc2ccc(-c3ccccc3C(=O)O)cc2)c2ccc(C(=O)N[C@@H](C)c3ccc([N+](=O)[O-])cc3)cc12`, the Potency in [1] was 20.9 µM (active); in test [4], 9.35 µM (active); in test [9], 10.5 µM (active). Also, the Potency entry in test [11], in [3] and in [12] was “inactive” each time.

As to `CO[C@@H]1[C@@H](OC(N)=O)[C@@H](O)[C@H](Oc2ccc3c(O)c(NC(=O)c4ccc(O)c(CC=C(C)C)c4)c(=O)oc3c2C)OC1(C)C`, the Potency result in test [1], in test [8], in test [9], in [10], in test [11] and in [3] was “inactive” each time. In addition, the Potency entry in test [6] is “inactive”. Besides, the activity (max response) in test [5] was 15.7% (inactive) and -3.94% (inactive).

Consider `CC(C)(O)CNc1nc(Nc2ccnc(C(F)(F)F)c2)nc(-c2cccc(C(F)(F)F)n2)n1`, for which the Potency is 14.8 µM (active) in test [1], 2.95 µM (active) in [8], 2.95 µM (active) in test [9] and 2.95 µM (active) in test [10].

The values above are taken from PubChem BioAssay (NCATS).
